Several values for one entry are separate records, joined by “and”; a condition that tells them apart may be missing. Equal values may be shown once. Results filed as inconclusive are left out. Activity calls are given as the source filed them. Rule for the calls, unless noted: active = hit-call score of the fitted dose curve at least 0.9, where 1 is the maximum; inactive = score below 0.9.
Experiments:
[1] = target: Nuclear respiratory factor 1 (Homo sapiens) (UniProt Q16656); assay: ATG_NRF1_CIS: Attagene CIS-FACTORIAL HepG2 Assay for human Nuclear Respiratory Factor 1 (NRF1) Orphan Gene (AID 2282987); settings: HepG2 NRF1 cis-element reporter, Attagene multiplex; actives raise or lower the signal
In short: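 Measured: fluorescent reporter-specific RT-PCR products from transfected HepG2 cells, separated by capillary electrophoresis. Exposure lasted 24 h. Analysis used bidirectional curve fitting with DMSO as negative control.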

[2] = ATG_NFI_CIS: Attagene CIS-FACTORIAL HepG2 Assay for human Nuclear Factor I (NFI) (AID 2282989); settings: HepG2 cis-regulatory reporter, NFI response element transcription; actives raise or lower the signal
In short: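 After transient transfection of HepG2 with cis-promoter reporter constructs and 24 h dosing, RNA is reverse-transcribed, amplified, 6-FAM end-labelled and HpaI-digested before capillary analysis. Bidirectional curve fitting against DMSO.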

[3] = target: Myc proto-oncogene protein (Homo sapiens) (UniProt P01106); assay: ATG_Myc_CIS: Attagene CIS-FACTORIAL HepG2 Assay for human Myelocytomatosis (Myc) Proto-Oncogene Transcription Factor (AID 2282990); settings: HepG2, Attagene cis-reporter transcription factor activity; actives raise or lower the signal
In short: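 Multiplexed cis-reporter transcription in HepG2 cells after 24 h chemical treatment. Reporter mRNA measured by RT-PCR and capillary electrophoresis fluorescence; activity fitted bidirectionally against DMSO control.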

[4] = ATG_NF_kB_CIS: Attagene CIS-FACTORIAL HepG2 Assay for human Nuclear Factor Kappa B (NF-kB) (AID 2282991); settings: HepG2 Attagene cis-factorial NF-kB reporter mRNA; actives raise or lower the signal
In short: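 Fluorescence of labelled RT-PCR products separated by capillary electrophoresis gives reporter mRNA levels from transfected HepG2 cells exposed 24 h; values are fitted in both directions relative to DMSO.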

[5] = ATG_NRF2_ARE_CIS: Attagene CIS-FACTORIAL HepG2 Assay for human Nuclear Factor Erythroid 2 Related Factor 2 (NFR2) response to Antioxidant Response Elements (ARE) (AID 2282992); settings: HepG2 Attagene ARE/NRF2 reporter, transcription factor activity; actives raise or lower the signal
In short: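 Transient MRTU transfection of HepG2; 24 h compound exposure; TriZol RNA, RT with oligo(dT), PCR, 6-FAM primer extension, HpaI cut, CE. Bidirectional fit vs DMSO.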

[6] = ATG_Oct_MLP_CIS: Attagene CIS-FACTORIAL HepG2 Assay for human Octamer-Binding Transcription Factor (Oct) (AID 2282993); settings: HepG2 Attagene cis-factorial Oct reporter, mRNA; actives raise or lower the signal
In short: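 Cells of the HepG2 line express promoter-controlled reporter sequences whose mRNA levels, after 24 h treatment, are measured by RT-PCR and capillary electrophoresis. Increases and decreases are scored relative to DMSO.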

[7] = target: Cellular tumor antigen p53 (Homo sapiens) (UniProt P04637); assay: ATG_p53_CIS: Attagene CIS-FACTORIAL HepG2 Assay for human p53 Transcription Factor (AID 2282994); settings: HepG2 p53 cis-element reporter, Attagene mRNA; actives raise or lower the signal
In short: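 HepG2, transient MRTU transfection (cis promoter elements, endogenous TFs); 24 h dosing; RNA isolation, RT-PCR, 6-FAM primer extension, HpaI digest, CE fluorescence; bidirectional fit vs DMSO.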

[8] = BSK_3C_TissueFactor: BioMAP Diversity Plus: 3C Assay for Tissue Factor Biomarker Activity (AID 2282997); settings: BioMAP 3C HUVEC, tissue factor biomarker readout; actives raise or lower the signal
In short: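 Values derive from bidirectional curve fitting against DMSO of Tissue Factor ELISA signals, taken 24 h after dosing primary human umbilical vein endothelial cells.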

[9] = BSK_3C_uPAR: BioMAP Diversity Plus: 3C Assay for Urokinase-type plasminogen activator receptor (uPAR) Biomarker Activity (AID 2282998); settings: BioMAP 3C HUVEC, uPAR biomarker ELISA; actives raise or lower the signal
In short: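 Endothelial primary cells of human umbilical vein origin received test chemical; 24 h later uPAR was assayed by ELISA. Fitting was bidirectional, DMSO as negative control.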

[10] = BSK_3C_VCAM1: BioMAP Diversity Plus: 3C Assay for Vascular cell adhesion molecule 1 (VCAM1) Biomarker Activity (AID 2282999); settings: BioMAP 3C HUVEC, VCAM1 ELISA, cytokine-stimulated; actives raise or lower the signal
In short: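 Human umbilical vein endothelial cells were dosed with compound for 24 h, after which cell-surface VCAM-1 was quantified by ELISA. Bidirectional curve fitting used DMSO as negative control and activity baseline.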

[11] = BSK_4H_Eotaxin3: BioMAP Diversity Plus: 4H Assay for Eotaxin 3 Biomarker Activity (AID 2283000); settings: primary human endothelial cells (HUVEC); actives raise or lower the signal
In short: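 Endothelial primary cells (human umbilical vein) exposed to compound for 24 h. ELISA detection of Eotaxin-3.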

[12] = target: human Peroxisome Proliferator-activated Receptor alpha (PPARa), PPARA (gene 5465) (UniProt Q07869); assay: ATG_PPARa_TRANS: Attagene TRANS-FACTORIAL HepG2 Assay for human Peroxisome Proliferator-activated Receptor alpha (PPARa) (AID 2283001; active = hit-call score of the fitted dose curve at least 0.9, where 1 is the maximum)
In short: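 HepG2 cells transiently transfected with multiplexed GAL4-UAS reporter units and chimeric NR-Gal4 constructs were dosed for 24 h. Reporter mRNA was measured by RT-PCR with fluorescent labelling and capillary electrophoresis; gain of signal fitted against DMSO.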

[13] = read-out: Intercellular Adhesion Molecule 1 (ICAM1), ICAM1 (gene 3383); assay: BSK_3C_ICAM1: BioMAP Diversity Plus: 3C Assay for Intercellular Adhesion Molecule 1 (ICAM1) Biomarker Activity (AID 2283003); settings: primary human endothelial cells (HUVEC); actives raise or lower the signal
In short: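 Human vascular endothelial primary cells, 3C conditions, 24 h treatment. ICAM-1 by ELISA.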

[14] = BSK_3C_Proliferation: Cell Proliferation Assessment in the BioMAP Diversity Plus: 3C Assay (AID 2283006); settings: primary human endothelial cells (HUVEC);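 for AC50: potency may reflect either rise or fall in cell number versus DMSO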
In short: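 Proliferation of human vascular endothelial primary cells after 48 h dosing, quantified as SRB-stained protein at 560 nm relative to DMSO.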

[15] = target: Peroxisome proliferator-activated receptor gamma (Homo sapiens) (UniProt P37231); assay: ATG_PPARg_TRANS: Attagene TRANS-FACTORIAL HepG2 Assay for human Peroxisome Proliferator-activated Receptor-gamma (PPARg) (AID 2283007; active = hit-call score of the fitted dose curve at least 0.9, where 1 is the maximum)
In short: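 Twenty-four hours after chemical dosing of transiently transfected HepG2 cells, isolated RNA was converted to cDNA, reporter sequences amplified and 6-FAM-labelled, then HpaI-digested and analysed by capillary electrophoresis. Signal increase against DMSO was fitted.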

[16] = target: Nuclear receptor subfamily 1 group I member 2 (Homo sapiens) (UniProt O75469); assay: ATG_PXR_TRANS: Attagene TRANS-FACTORIAL HepG2 Assay for human Pregnane X Receptor (PXR) (AID 2283008; active = hit-call score of the fitted dose curve at least 0.9, where 1 is the maximum)
In short: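 Read-out is fluorescence of labelled reporter cDNA fragments separated by capillary electrophoresis after RT-PCR and HpaI digestion. Source: HepG2 cells carrying PXR-GAL4/UAS reporter constructs, treated 24 h; activity fitted upward relative to DMSO.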

[17] = target: human Retinoic Acid Receptor gamma (RARg), RARG (gene 5916) (UniProt P13631); assay: ATG_RARg_TRANS: Attagene TRANS-FACTORIAL HepG2 Assay for human Retinoic Acid Receptor gamma (RARg) (AID 2283009; active = hit-call score of the fitted dose curve at least 0.9, where 1 is the maximum)
In short: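 HepG2, RARg-GAL4 TRANS system, 24 h exposure; reporter mRNA by RT-PCR + CE fluorescence; increase over DMSO.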

[18] = target: human Peroxisome Proliferator-activated Receptor delta (PPARd), PPARD (gene 5467) (UniProt Q03181); assay: ATG_PPARd_TRANS: Attagene TRANS-FACTORIAL HepG2 Assay for human Peroxisome Proliferator-activated Receptor delta (PPARd) (AID 2283002; active = hit-call score of the fitted dose curve at least 0.9, where 1 is the maximum)
In short: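 Multiplexed trans-activation format: HepG2 liver cells expressing exogenous NR-Gal4 chimeras and GAL4-UAS reporters were exposed for 24 h. Reporter mRNA was detected by RT-PCR with capillary electrophoresis fluorescence; activity fitted as gain of signal relative to DMSO.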

[19] = target: Retinoic acid receptor alpha (Homo sapiens) (UniProt P10276); assay: ATG_RARa_TRANS: Attagene TRANS-FACTORIAL HepG2 Assay for human Retinoic Acid Receptor alpha (RARa) (AID 2283005; active = hit-call score of the fitted dose curve at least 0.9, where 1 is the maximum)
In short: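 HepG2 cells transiently transfected with multiple reporter units expressing chimeric RARα-GAL4 fusion, with GAL4-UAS-driven reporters. After 24 h compound exposure, reporter mRNA induction quantified by RT-PCR and capillary electrophoresis with fluorescent labeling; gain-of-signal fitted relative to DMSO control.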

Measured: AC50

Sequence of Nuclear respiratory factor 1 (Homo sapiens) (Q16656 whole entry, looked up): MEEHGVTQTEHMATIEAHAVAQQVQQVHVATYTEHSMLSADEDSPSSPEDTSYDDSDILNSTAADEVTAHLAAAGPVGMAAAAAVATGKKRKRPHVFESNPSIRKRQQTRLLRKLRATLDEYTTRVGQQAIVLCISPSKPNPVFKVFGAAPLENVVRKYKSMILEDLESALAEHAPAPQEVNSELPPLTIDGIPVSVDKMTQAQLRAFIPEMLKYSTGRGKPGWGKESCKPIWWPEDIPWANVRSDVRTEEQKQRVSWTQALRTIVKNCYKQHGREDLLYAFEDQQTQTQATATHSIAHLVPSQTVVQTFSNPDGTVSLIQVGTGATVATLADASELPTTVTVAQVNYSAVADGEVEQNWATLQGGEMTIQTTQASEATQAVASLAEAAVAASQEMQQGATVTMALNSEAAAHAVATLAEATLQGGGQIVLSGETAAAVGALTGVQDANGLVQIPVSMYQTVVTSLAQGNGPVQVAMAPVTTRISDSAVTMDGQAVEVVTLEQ
Sequence of Nuclear receptor subfamily 1 group I member 2 (Homo sapiens) (O75469 whole entry, looked up, the tested form may be a part): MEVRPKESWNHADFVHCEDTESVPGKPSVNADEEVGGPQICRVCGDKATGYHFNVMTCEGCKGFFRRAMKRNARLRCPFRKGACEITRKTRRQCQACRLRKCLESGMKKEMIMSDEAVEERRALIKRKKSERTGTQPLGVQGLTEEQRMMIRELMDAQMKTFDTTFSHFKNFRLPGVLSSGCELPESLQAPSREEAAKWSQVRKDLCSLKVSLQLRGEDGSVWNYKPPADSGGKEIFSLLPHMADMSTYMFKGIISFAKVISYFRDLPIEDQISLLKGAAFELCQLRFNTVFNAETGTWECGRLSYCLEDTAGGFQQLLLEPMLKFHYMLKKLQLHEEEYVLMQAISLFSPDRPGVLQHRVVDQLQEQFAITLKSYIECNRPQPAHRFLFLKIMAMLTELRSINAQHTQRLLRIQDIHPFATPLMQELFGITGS
Sequence of Myc proto-oncogene protein (Homo sapiens) (P01106 whole entry, looked up): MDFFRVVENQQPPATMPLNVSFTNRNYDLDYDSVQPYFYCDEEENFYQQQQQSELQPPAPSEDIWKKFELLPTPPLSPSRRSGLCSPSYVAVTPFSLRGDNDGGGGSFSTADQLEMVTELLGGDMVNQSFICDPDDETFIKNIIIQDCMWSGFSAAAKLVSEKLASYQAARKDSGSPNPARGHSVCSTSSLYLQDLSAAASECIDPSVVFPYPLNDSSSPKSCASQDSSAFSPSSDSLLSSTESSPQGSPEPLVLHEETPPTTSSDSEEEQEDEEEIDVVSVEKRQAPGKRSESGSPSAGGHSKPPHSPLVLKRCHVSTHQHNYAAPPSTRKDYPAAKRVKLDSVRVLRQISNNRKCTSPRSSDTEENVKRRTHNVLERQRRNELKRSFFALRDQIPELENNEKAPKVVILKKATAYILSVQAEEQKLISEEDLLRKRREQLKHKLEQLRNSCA
Sequence of human Peroxisome Proliferator-activated Receptor alpha (PPARa), PPARA (gene 5465) (Q07869 whole entry, looked up, the tested form may be a part): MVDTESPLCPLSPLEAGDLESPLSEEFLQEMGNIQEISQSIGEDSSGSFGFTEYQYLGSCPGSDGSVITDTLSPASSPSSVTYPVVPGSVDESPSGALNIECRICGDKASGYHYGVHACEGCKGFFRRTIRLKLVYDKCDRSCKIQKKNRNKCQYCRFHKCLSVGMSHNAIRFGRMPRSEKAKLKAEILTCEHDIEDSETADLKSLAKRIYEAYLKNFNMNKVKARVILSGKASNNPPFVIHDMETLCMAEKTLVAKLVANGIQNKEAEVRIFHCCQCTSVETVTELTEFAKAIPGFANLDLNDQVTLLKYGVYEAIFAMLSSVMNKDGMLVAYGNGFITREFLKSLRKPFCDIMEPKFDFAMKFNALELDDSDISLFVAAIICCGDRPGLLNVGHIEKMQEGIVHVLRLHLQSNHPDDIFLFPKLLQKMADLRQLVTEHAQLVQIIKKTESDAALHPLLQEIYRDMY
Sequence of Cellular tumor antigen p53 (Homo sapiens) (P04637 whole entry, looked up): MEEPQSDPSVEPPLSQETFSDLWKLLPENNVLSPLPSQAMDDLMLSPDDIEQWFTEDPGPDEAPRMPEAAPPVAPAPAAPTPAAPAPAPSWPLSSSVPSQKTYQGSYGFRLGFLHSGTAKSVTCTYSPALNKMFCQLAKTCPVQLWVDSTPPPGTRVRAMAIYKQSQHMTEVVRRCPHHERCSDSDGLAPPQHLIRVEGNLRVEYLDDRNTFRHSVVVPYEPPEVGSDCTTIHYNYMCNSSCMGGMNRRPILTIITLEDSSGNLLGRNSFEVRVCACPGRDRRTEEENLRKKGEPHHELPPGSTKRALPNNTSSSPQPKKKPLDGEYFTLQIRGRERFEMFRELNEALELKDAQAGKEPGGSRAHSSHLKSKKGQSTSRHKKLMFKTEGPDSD
Sequence of Peroxisome proliferator-activated receptor gamma (Homo sapiens) (P37231 whole entry, looked up): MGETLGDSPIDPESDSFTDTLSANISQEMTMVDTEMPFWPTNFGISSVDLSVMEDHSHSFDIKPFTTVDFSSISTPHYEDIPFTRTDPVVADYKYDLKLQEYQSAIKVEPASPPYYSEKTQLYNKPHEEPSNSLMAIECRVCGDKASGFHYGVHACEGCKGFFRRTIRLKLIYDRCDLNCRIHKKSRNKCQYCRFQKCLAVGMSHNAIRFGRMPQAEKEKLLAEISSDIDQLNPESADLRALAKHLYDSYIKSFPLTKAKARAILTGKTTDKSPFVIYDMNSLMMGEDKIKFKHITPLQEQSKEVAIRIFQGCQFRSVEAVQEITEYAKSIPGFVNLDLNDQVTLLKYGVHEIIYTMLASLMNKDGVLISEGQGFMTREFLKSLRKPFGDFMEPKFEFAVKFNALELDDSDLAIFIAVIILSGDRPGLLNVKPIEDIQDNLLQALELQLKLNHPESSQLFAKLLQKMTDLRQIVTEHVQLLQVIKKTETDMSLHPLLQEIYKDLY
Sequence of human Peroxisome Proliferator-activated Receptor delta (PPARd), PPARD (gene 5467) (Q03181 whole entry, looked up, the tested form may be a part): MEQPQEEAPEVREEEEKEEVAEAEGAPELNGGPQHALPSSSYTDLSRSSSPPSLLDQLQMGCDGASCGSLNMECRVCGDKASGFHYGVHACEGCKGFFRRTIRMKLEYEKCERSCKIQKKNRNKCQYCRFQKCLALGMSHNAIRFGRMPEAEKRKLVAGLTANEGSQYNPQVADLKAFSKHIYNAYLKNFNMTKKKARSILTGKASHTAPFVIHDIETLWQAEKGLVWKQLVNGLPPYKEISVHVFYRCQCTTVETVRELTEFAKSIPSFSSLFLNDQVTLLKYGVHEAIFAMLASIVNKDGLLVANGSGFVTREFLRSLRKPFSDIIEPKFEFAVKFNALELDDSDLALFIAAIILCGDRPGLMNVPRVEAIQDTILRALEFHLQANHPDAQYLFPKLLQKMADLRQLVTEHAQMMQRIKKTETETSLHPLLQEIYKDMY
Sequence of human Retinoic Acid Receptor gamma (RARg), RARG (gene 5916) (P13631 whole entry, looked up, the tested form may be a part): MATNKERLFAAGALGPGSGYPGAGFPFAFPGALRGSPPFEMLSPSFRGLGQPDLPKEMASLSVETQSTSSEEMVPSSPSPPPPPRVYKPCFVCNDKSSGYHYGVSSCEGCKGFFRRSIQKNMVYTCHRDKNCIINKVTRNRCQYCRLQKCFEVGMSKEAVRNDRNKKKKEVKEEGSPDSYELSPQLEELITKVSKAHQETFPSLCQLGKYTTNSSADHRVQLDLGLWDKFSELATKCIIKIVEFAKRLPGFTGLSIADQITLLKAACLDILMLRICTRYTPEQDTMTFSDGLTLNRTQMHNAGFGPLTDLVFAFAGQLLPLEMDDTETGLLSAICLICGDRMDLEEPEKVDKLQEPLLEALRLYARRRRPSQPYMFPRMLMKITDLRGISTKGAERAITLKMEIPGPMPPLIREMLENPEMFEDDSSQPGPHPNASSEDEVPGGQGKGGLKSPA
Sequence of Retinoic acid receptor alpha (Homo sapiens) (P10276 whole entry, looked up, the tested form may be a part): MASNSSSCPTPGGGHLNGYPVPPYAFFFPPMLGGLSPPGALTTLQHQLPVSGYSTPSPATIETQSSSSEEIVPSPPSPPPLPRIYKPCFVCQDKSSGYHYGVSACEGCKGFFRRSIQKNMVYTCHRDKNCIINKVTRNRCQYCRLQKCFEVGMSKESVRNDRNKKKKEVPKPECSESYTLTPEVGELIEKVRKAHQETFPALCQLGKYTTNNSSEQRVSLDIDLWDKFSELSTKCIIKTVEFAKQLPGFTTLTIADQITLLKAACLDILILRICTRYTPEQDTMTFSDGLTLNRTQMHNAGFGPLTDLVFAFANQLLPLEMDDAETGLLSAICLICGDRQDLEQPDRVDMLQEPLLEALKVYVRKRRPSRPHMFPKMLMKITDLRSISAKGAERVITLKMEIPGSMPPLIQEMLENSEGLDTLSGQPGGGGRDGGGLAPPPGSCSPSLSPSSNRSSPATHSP

OC(O)C(F)(F)C(F)(F)F
active: [4] 127 µM | [5] 93.6 µM | [7] 121 µM
not listed: [16] | [17] | [18] | [19]
inactive: all other assays above

CCN(CC)c1ccc(C=O)c(O)c1
active: [7] 70.5 µM | [15] 15.3 µM
not listed: [12] | [17] | [18] | [19]
inactive: all other assays above

Cc1ccc(S(=O)(=O)C(I)I)cc1
active: [1] 7.84 µM | [2] 8.6 µM | [3] 8.6 µM | [4] 19.5 µM | [5] 15.9 µM | [6] 8.98 µM | [7] 8.91 µM | [8] 1.85 µM | [9] 1.45 µM | [10] 3.06 µM | [11] 1.84 µM | [13] 3.35 µM | [14] 593 nM
inactive: [15] | [17]

O=C(O)CCC(F)(F)C(F)(F)C(F)(F)F
not listed: [16] | [17] | [18] | [19]
inactive: all other assays above

O=S(=O)(O)CCC(F)(F)C(F)(F)C(F)(F)C(F)(F)C(F)(F)C(F)(F)C(F)(F)C(F)(F)F
active: [5] 91.8 µM
not listed: [17] | [18] | [19]
inactive: all other assays above

CCCCCCCCCCCCCCCCC
inactive: [1] | [2] | [3] | [4] | [5] | [6] | [7] | [12] | [18]

O=S(=O)(O)CCC(F)(F)C(F)(F)C(F)(F)C(F)(F)F
not listed: [12] | [17] | [18]
inactive: all other assays above

CCN=C1C=CC(=C(c2ccc(N(CC)CC)cc2)c2ccc(N(CC)CC)cc2)c2ccccc21
inactive: [2] | [3] | [4] | [15] | [16]
active: [1] 1.04 µM | [5] 0.0811 µM | [6] 0.566 µM | [7] 0.917 µM | [8] 1.96 µM and 1.79 µM | [9] 3.95 µM and 1.39 µM | [10] 2.64 µM and 2.81 µM | [11] 1.74 µM | [13] 3.69 µM and 3.76 µM | [14] 888 nM and 871 nM
